# Measurements reported in ChEMBL document CHEMBL3988442, “University of Dundee, Small-Polar-MMV Screening Library” (2021).
# Target: T1, Aspartate--tRNA(Asp/Asn) ligase (Mycobacterium tuberculosis (strain ATCC 25618 / H37Rv)) (UniProt P9WFW3)
# T1 sequence (whole entry): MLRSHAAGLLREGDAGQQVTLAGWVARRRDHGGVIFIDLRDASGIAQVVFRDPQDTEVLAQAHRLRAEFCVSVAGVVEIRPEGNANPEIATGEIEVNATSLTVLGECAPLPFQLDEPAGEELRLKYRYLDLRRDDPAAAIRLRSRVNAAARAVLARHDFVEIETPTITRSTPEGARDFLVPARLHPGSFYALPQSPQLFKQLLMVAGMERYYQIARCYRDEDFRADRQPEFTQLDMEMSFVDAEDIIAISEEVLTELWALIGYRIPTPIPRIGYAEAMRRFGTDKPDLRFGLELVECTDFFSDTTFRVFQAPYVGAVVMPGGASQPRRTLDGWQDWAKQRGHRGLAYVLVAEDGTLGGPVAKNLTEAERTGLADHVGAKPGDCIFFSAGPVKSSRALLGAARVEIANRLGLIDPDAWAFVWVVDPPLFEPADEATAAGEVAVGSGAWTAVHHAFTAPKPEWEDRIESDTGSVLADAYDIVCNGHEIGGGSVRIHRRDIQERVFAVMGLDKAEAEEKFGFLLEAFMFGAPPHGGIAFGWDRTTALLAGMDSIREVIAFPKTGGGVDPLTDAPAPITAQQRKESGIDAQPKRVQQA
# Assay: Assay for Asp RNA synthetase-1 from Mycobacterium tuberculosis
# Format: functional
# Parameters: scale not given: in the data most compounds retested in dose-response had high values
# Conditions: 30 µM
row,Compound,Percent Effect [%]
1,CC(=O)Nc1cc(C(=O)N2CCOCC2c2ccc(C)o2)ccc1F (stereo unspecified),-5.67
2,CNC(=O)NC(=O)CN1CCC(c2c[nH]c3ccc(OC)cc23)CC1,-2.54
3,Cc1ncc(C(=O)N2C[C@H]3CC[C@@H]2CN(S(=O)(=O)N(C)C)C3)c(C)n1,-0.678
4,CN(CCO)Cc1nnc(C2CCN(C(=O)C(C)(C)C)CC2)n1C,3.14
5,CN(C)C(=O)CN(C)C(=O)c1cnc(Cc2ccc(F)cc2)s1,-1.57
6,CN1CCCC(CNC(=O)N2CCN(Cc3ccon3)CC2)C1 (stereo unspecified),-6.42
